Experimental data from publication PMC12864922, “TDP-43 directly inhibits mRNA accumulation in neurites through modulation of mRNA stability”.
Whole data set: some 9,900 sequences, median “r (bound/input frequency ratio)” near 0.7, cut for the highest 2% near 6.5. The list comes from a sample in which the highest values are over-represented; it also holds similar and randomly drawn sequences.

B1: ENSMUSG00000043670.145|Diras1 (ssRNA)
RNA: GGGAGUUCUACAGUCCGACGAUCGCUUCGAUAUCCGCAUGCUAUCAGGGGAGGCACACUGGAACCCUGAACUUGGAGUGUGGAGUGGCUGCCUGGACACUGCCCACCUGGACACCAGCCUUCUGCUGAGAUAGAGACCUUGGCACAGUGGCACCUCGACAGCCACCCCGACUGGGGGUUUGGGGUGCUGAGGGUGGGGUGCCCAGCUGAGAGUCUAUCAGCAAAGUCCCUGUGUGCGGUGAUAGGACUAGUGGCUGCUGCCCUAGGGCUCUGACAGAAUCUGAGCCUCUUUGCUGGUCAUGUGCUCUUGCGGUCGCACUAGUGUGGAAUUCUCGGGUGUCAAGG
B2: ENSMUSG00000022095.153|Fam160b2|110:114 (ssRNA)
RNA: GGGAGUUCUACAGUCCGACGAUCGCUUCGAUAUCCGCAUGCUAGACUAUAGGAACUCAAGGUACAGAUGGGACAGGGCACCCCAACUCCAAACCCCAGAAGCCUAGUGAGGCUAGGCCGAGACACAAGCAGAUAGCUCUGGCAUUGUUCUUCCAUACUCCUCCAUGGCUGGGGCUGCUACCUCACCCGGCCUGAAUCUGUCUCAACCUGCAAGAGCACUCGGGCGGCGCCAGGCAUUACCUCACAACAGGCCUGCAGUUGUUGGCUUCCCUCCUGGGCAAGGAGGAGCAGGCCAGAGCCCCUUCUCUUGCGGUCGCACUAGUGUGGAAUUCUCGGGUGUCAAGG
B3: ENSMUSG00000042529.77|Kcnj12|96:100 (ssRNA)
RNA: GGGAGUUCUACAGUCCGACGAUCGCUUCGAUAUCCGCAUGCUAACAAACAAAAACAAACAAACAAACAAUCAAAAAAAAAACCCACCCCACAAAACACAAGAAAACAUUAACAGGUGGUUCAAUUUUUAAAAUUCCUGCACACGGGACAGUUGGAAUUCUACUCAGCGCUGCCAGGCAAGCAGCUGGACGGAGAACCCUGAGGGUUCUCAGAGGUCUGUUUUCUCCCUCACGUGGGCCAGGGCCUUAAGCGAGUUGUCAUGCUUAAGGAUGAAUCAGGCUGCUUGUGACCAUGUUAACGAUUCCUCUUGCGGUCGCACUAGUGUGGAAUUCUCGGGUGUCAAGG
B4: ENSMUSG00000090935.460|Synj2bp (ssRNA)
RNA: GGGAGUUCUACAGUCCGACGAUCGCUUCGAUAUCCGCAUGCUACACAACCAGUAAGAAAAAUAUUGCCAUCCAAAACAGAGCACAGUGCAGCAACAUAGAAGAUAAGCAGAUAACCAGCAAGUAUUGUAAGGAGUUCAGAAAAGGAAAGCCAUCGUGUAGUGGCAUCAGGGGAGAAUGGAAAGGAAAGUCUAGAACAGUCCAGUGAUACUUUACCUCUGGGAAAACUCUUGAUACAGGGAGACAUUUGCUUUAAACAAUCUUCACAUAACUAAGCCAUUCAGUACUUUUUGAAACUGACUUAGCUCUUGCGGUCGCACUAGUGUGGAAUUCUCGGGUGUCAAGG
B5: ENSMUSG00000061578.947|Ksr2 (ssRNA)
RNA: GGGAGUUCUACAGUCCGACGAUCGCUUCGAUAUCCGCAUGCUAAAGACUGCAUGUUAACGCUCCUGCCACUGUUGCCCCUUCCUUUACCCUUGGCAGACAUUGCUAAUCAAUCUCAGCACAGUUUCCAACCACAGUCAUAGAACAUUUGCCACAAAGGCCCUGGAUGUGACUAUAUGUGCUGAGAAGGGAAGGUAGUUUUCCCCCAGAAAGUCCCUUCUAAUAAACAUUGAUGACUUUAGAAUCCAUGACUCAGAAUUUUCCAGAGACCCAAUCCCUCGGGGUCCACUUAGUGAUGGGACCAUCUCUUGCGGUCGCACUAGUGUGGAAUUCUCGGGUGUCAAGG
B6: ENSMUSG00000090935.28|Synj2bp|72:76;256:260 (ssRNA)
RNA: GGGAGUUCUACAGUCCGACGAUCGCUUCGAUAUCCGCAUGCUAGUAAAUGGCCAAGAUCUGAAGAACCUGCUGCACCAAGAUGCUGUAGACCUCUUCCGUAAUGCGGGAUGUGCACACACCCUGAGAGUACAGCACAGGUUACCAGUGCAGAAUGGACCUAUAGUACAUCGAGGUGAAGGAGAGCCAAGUGGAGUUCCUGUAGCUAUGGUGCUGCUACCAGUGUUUGCCCUCACCAUGGUAGCAGUUUGGGCCUUCGUGAGAUACCGAAAGCAGCUUUGAAAUGCUUGCUGUCUUCCACACACCUCUUGCGGUCGCACUAGUGUGGAAUUCUCGGGUGUCAAGG
B7: ENSMUSG00000042529.254|Kcnj12 (ssRNA)
RNA: GGGAGUUCUACAGUCCGACGAUCGCUUCGAUAUCCGCAUGCUAUUCCCCUAGGACCCGCUGCAGAGGCAUGGGCUCCUCUGUGGUCCUGGCCAGACCUCUGCCCCCAAAUCUCACUGACUGUUCUAGCCUUGGCCUUGGGGCCUAAGGGUGCAUUCAGCCUGGGUGUGCUUACCUGCCACUCACCUCUCUAUCUAGUUGUCGAGUCUAGGGAAGGGCAGAGGGUGGGUCCUGGCCACUGGGUGCCACUGUGGGAGCCGGGGCACCUGUCAUUCUUUCUGAGUAGGUGGGCCUGUAUCCAGAGCCUCUUGCGGUCGCACUAGUGUGGAAUUCUCGGGUGUCAAGG
B8: ENSMUSG00000061578.312|Ksr2 (ssRNA)
RNA: GGGAGUUCUACAGUCCGACGAUCGCUUCGAUAUCCGCAUGCUACCAGGGAGGGCUGAAGCUCUGGGACCCUGAAGUGUCCCCCGGGAACUGGGACUCACUCAUCUUCUCCUGUUUGUAGCUCAAUGACCCAGUGGGUCACAGUUCUAGGCGCUCCAAGGAAGCCAGGGGAGGGGGACUCCUCAGGAAGGAGUGACCAGUCACCUGCCUCCCAGGGUUCUGCCUUGCCCUUAAGCUAGGGUCCUUCAAGCAUCCACAGACUUAGAGUGUGGUGGUAACAUGCUUGUAAUCCUGGCACUCUGGAGCUCUUGCGGUCGCACUAGUGUGGAAUUCUCGGGUGUCAAGG
B9: ENSMUSG00000029636.114|Wasf3 (ssRNA)
RNA: GGGAGUUCUACAGUCCGACGAUCGCUUCGAUAUCCGCAUGCUAGCGGCCAUUUUUAUGAGGGGAGCCCUGUGGGUACUCAUGUGGAAAGUGCCCACUGACUUUGGCAGAUGGAGUUCACUUUCAUGGCUAGCCCUGAUAGCGUUGGGCACCAGUUAGCCAGGCCAUGUUCAAGCUGCCUAGAGUCUGCAGAGCUUGCAUGGCAGAGCGGCCGCAUCUGGUUCCCUCCUACUCCACCCAGUGGAAAAGAGACCUCCACGUUUUAUUUUCUGGGAUCCCUGCUCCUCUGUUCACCAGGGAGUGAGCUCUUGCGGUCGCACUAGUGUGGAAUUCUCGGGUGUCAAGG

The binders below were run against TDP-43 (Homo sapiens, UniProt Q13148 1-414) (assay: RNA Bind-n-Seq with designed 260-mer pool; 25 mM Tris-HCl, 150 mM KCl, 3 mM MgCl2, BSA (printed 500 mg/mL), 20 units/mL SUPERase IN; pH not stated; 500 nM RNA pool, 1 h, 4 C; TDP-43 5, 50, 500 nM; high values mean tight binding). Details: protein: recombinant; tags: SBP (GST cleaved off with PreScission; pGEX-GST-SBP).
Method in brief: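 The incubation lasted 1 h at 4 °C and used 500 nM of an in vitro-transcribed 260-nt 3′ UTR oligo pool with recombinant SBP-tagged TDP-43 at 5, 50 or 500 nM immobilized on streptavidin beads. It took place in 25 mM Tris-HCl, 150 mM KCl, 3 mM MgCl2, BSA and SUPERase IN. Bound RNA was washed, eluted with biotin, converted to cDNA, PCR-amplified and sequenced to give R, each oligo's normalized abundance in the bound sample divided by that in input. Two independent protein batches provided the duplicates.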

Sequence of TDP-43 (Q13148 whole entry): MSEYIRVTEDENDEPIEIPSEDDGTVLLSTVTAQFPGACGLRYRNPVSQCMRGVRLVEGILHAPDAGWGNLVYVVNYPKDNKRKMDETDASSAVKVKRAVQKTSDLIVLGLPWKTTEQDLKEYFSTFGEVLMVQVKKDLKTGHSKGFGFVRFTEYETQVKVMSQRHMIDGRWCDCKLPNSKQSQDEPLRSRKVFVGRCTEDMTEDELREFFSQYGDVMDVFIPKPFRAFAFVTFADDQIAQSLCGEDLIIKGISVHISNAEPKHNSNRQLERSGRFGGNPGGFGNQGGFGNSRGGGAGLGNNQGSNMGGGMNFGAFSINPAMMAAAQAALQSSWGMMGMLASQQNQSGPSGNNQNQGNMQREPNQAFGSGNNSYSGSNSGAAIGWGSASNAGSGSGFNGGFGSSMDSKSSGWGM

B1 was tested. Which binding signal did it give?
The binding signal was 0.713 R (bound/input frequency ratio).

For B2, which binding signal is on record?
Its binding signal is 1.53 R (bound/input frequency ratio).

With B3 as the binder, how does the binding signal read?
Its binding signal is 1.63 R (bound/input frequency ratio).

For B4, which binding signal is on record?
The binding signal was 0.396 R (bound/input frequency ratio).

How did the binding signal turn out when B5 was run?
Its binding signal is 0.693 R (bound/input frequency ratio).

With B6 as the binder, how does the binding signal read?
Its binding signal is 1.49 R (bound/input frequency ratio).

How did the binding signal turn out when B7 was run?
The binding signal was 0.966 R (bound/input frequency ratio).

B8 was tested. Which binding signal did it give?
The binding signal was 0.535 R (bound/input frequency ratio).

For B9, which binding signal is on record?
Its binding signal is 0.753 R (bound/input frequency ratio).
